# Reference: PubChem BioAssay (NCI)
# The panel holds about 83,000 compounds, 20% with a hit somewhere; the sample as a whole holds those more often.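 In brief: 96-well plates, 48 h treatment, single concentration, percent growth endpoint.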 Unmarked numbers belong to inactive results. The source made the active and inactive calls.
# Tested on: HT29 colon
# Assay: NCI-60 one-dose screen, 48 h (100 = growth as untreated, 0 = no growth, -100 = all killed)
# Details: 10 µM unless noted
# Description: Growth inhibition of the HT29 human tumor cell line is measured as a screen for anti-cancer activity. Cells are grown in 96 well plates and exposed to the test compound for 48 hours. Compounds are tested at a single concentration, which is 10^-5 M for most compounds. The reported endpoint is percent growth (GI% or GIPRCNT), where numbers from 0 - 100% represent growth inhibition, and numbers from -100% - 0 represent cell death. For example, a value of 40 represents 60% growth inhibition. A value of 0 means no net growth occurred over the course of the experiment. A value of -40 indicates 40% of cells at the beginning of the experiment died by the end of the experiment. A value of -100 means all cells are dead at the end of the experiment.
# NCI-60 Human Tumor Cell Lines Screen was performed using the standard one-dose NCI protocol, which is described in more detail at https://dtp.cancer.gov/discovery_development/nci-60/default.htm.
# Compounds with GIPRCNT values below 10 were considered active. Activity score was based on GIPRCNT using the following formula: […]
# Score is 0 for GIPRCNT values of 100 or above, 50 for GIPRCNT values of 0, and 100 for GIPRCNT values of -100.
row,Structure (SMILES),growth
1,CC(=O)Nc1c(Cl)cc2c(c1Cl)Cc1ccccc1-2,106%
2,CCOc1cc(/C=C/C(=O)C(C(=O)/C=C/c2ccc(OC(=O)CNc3nnc(C)s3)c(OCC)c2)C(=O)CNc2nnc(C)s2)ccc1OC(=O)CNc1nnc(C)s1,-100% (active)
3,CN1CCN(c2nc3scc(-c4ccccc4)c3c(=O)[nH]2)CC1,96.7%
4,NC(=O)c1cc(Cl)ccc1NC(=O)c1ccccc1-c1ccccc1,9.11% (active)
5,COc1ccc(/C=C2\CCc3ccccc3C2=O)cc1,80.4%
6,Clc1ccc(C2c3ccccc3-c3nccn32)c(Cl)c1 (stereo not given),77.9%
7,O=c1ccn(C2CC=C(CO)O2)c(=O)[nH]1 (stereo not given),111%
8,CCc1nn2c(-c3ccc(Cl)cc3C)c(-c3cc(OC)c(OC)c(OC)c3)nc2s1,66.8%
9,CC(=O)[C@H]1CC[C@H]2[C@@H]3C[C@H](C)C4=CC(=O)CC[C@]4(C)[C@H]3C(=O)C[C@]12C,101%
10,Cc1ccc(OCC(=O)Nc2ccc(Oc3ccccc3)cc2)c([N+](=O)[O-])n1,95%
11,C[C@H]1C(=O)N2c3ccccc3[C@@]3(O)C[C@@H](n4cnc5ccccc5c4=O)C(=O)N1[C@@H]23,120%
12,O=C(CN1CCN(c2ccc(Cl)cc2)CC1)N1CCN(c2nnc(-c3ccccc3)c(-c3ccccc3)n2)CC1,29.2%
13,COc1ccc(C(=O)/C=C/c2cccc(Nc3ccnc4cc(Cl)ccc34)c2)cc1,1.05% (active)
14,O=C(N/N=C/c1cccc([N+](=O)[O-])c1)c1ccc(Br)o1,105%
15,COc1ccc2c(c1)[n+](=O)c(C(=O)/C=C/c1cc(OC)c(OC)c(OC)c1)c(C)n2[O-],85.2%
16,O=C(COc1ccc(/C=C2\Oc3ccc4ccccc4c3C2=O)cc1)c1ccc([N+](=O)[O-])cc1,109%
17,O=C1OC(Oc2ccccc2)(c2ccccc2)c2ccccc21 (stereo not given),102%
18,O=C1CSC(c2ccccc2Cl)N1c1nnc(Cn2nnc3ccccc32)o1 (stereo not given),81.2%
19,Cc1sc2nc(NCc3ccccc3)[nH]c(=O)c2c1C,13.3%
20,Oc1ccc(/C=N/Nc2nc3ccccc3s2)c(O)c1,67.3%

row,Structure (SMILES),growth
1,N=C1c2nc3n(c2C(=O)c2nc4n(c21)CCCCC4)CCCCC3,106%
2,COc1ccc(NC(=O)[C@@H]2C[C@H]2c2ccccc2)c(C(N)=O)c1,95.5%
3,N#CC(C#N)C(C#N)C#N,97%
4,N#CC1c2ccccc2C=CN1C(=O)N(c1ccccc1)c1ccccc1 (stereo not given),57.2%
5,CNc1nc(NC2CCCC2)nc(Sc2ccc(OC)cc2)n1,3.05% [100 µM] (active)
6,CN(C)c1ccc(-c2nc3ncc(Br)cc3o2)cc1,110%
7,Nc1ccc(N=Nc2ccccc2)cc1[N+](=O)[O-],92%
8,COP(=O)(OC)C(c1ccccc1)(c1ccccc1)c1ccccc1,91.4%
9,COC(=O)[C@H](CCCCNC(=O)OCc1ccccc1)NC(=O)[C@@H](NC(=O)Nc1cc(C(F)(F)F)cc(C(F)(F)F)c1)C(C)C,-60.8% [100 µM] (active)
10,CN[C@@H]1C(OC2[C@H](O[C@H]3[C@H](O)[C@@H](O)[C@H](N=C(N)N)[C@@H](O)[C@@H]3N=C(N)N)OC(C)[C@]2(O)CO)OC(CO)C(O)C1O (stereo not given in full),98.5%
11,CC(=O)Nc1ccc(C(=O)COc2cccc(/C=C3\CCc4ccccc4C3=O)c2)cc1,101%
12,CCN(CC)c1ccc(/C=C/C(=O)c2cccc(NS(C)(=O)=O)c2)cc1,5.36% (active)
13,CCOC(=O)C1=CCC(n2cc(C)c(=O)[nH]c2=O)O1 (stereo not given),110%
14,O=CNc1ccc2c(c1)Cc1cc([N+](=O)[O-])ccc1-2,37.5%
15,COc1cnc2c(c1)C(=O)c1c-2n(CCCn2ccnc2)c(=O)c2cc(F)ccc12,-16.2% (active)
16,COc1cc(/C(Cl)=C/C=C/C(=O)c2c(C)[n+]([O-])c3ccc(Cl)cc3[n+]2[O-])cc(OC)c1OC,14.1%
17,O=C(Nc1ccccc1)P(=O)(O)c1ccccc1,114%
18,CN1C(=O)C(C2=NN(C=O)C(c3ccc(F)cc3)C2)C(=O)N(C)C1=O (stereo not given),91.7%
19,c1ccc(-c2n(Cc3ccc4ccccc4c3)cc[n+]2Cc2ccc3ccccc3c2)cc1,-83.8% (active)
20,Oc1c(Cl)cc(Cl)c(Cl)c1Cc1c(O)c(Cl)cc(Cl)c1Cl,13.1%
